Data as given in ChEMBL document CHEMBL1157539, “Thousands of chemical starting points for antimalarial lead identification” (Nature, 2010).

test system: Plasmodium falciparum; experiment: GSK_TCMDC: Inhibition of Plasmodium falciparum 3D7 in whole red blood cells, using parasite LDH activity as an index of growth. Test compounds present at 2uM; type: functional

Compound	Inhibition
CC(CN(C)C)C(=O)Nc1cccc(-c2cccc(-c3nc4ccccc4[nH]3)c2)c1 (stereo not given)	94%
COc1cc(O)c2c(=O)c(OC)c(-c3cccc(Cl)c3OC3O[C@H](CO)[C@@H](O)[C@H](O)[C@H]3O)oc2c1OC (stereo not given in full)	100%
CCCOc1cc(OCCC)cc(-c2cc(=O)c3ccccc3[nH]2)c1	99%
Cc1ccc(NC(=O)Nc2ccc(Cl)c(C(F)(F)F)c2)cc1-c1ccc(C(=O)NCCN2CCOCC2)cc1	98%
C[C@@H](CC1CCCCC1)OC(=O)N(C)[C@H]1CCN(C#N)C1	84%
COc1cc(-c2nc(-c3ccc(C(=O)c4ccc(F)cc4)cc3)c(-c3ccccc3)[nH]2)cc(OC)c1O	100%
CC[C@]1(C)C[C@@H](NC(=O)NC(=O)c2ccc(OC)cc2)[C@]2(C)[C@H](C)CC[C@]3(CCC(=O)[C@H]32)[C@@H](C)[C@@H]1OC(=O)NC(=O)c1ccc(OC)cc1	100%
CC1(C)N=C(N)N=C(N)N1OCc1ccc2c(c1)OCO2	93%
CCc1cc(=O)[nH]c(-n2nc(C)cc2NC(=O)CC(c2ccccc2)c2ccccc2)n1	92%
Cl.O=C(Nc1cccc2ccccc12)N1CCc2cc3nccc(N4CCN5CCC[C@H]5C4)c3cc21	99%
O=C(Nc1ccc2c(c1)CCC2)c1cccc(N2CCN(c3ccncc3)CC2)c1.O=C(O)C(F)(F)F	92%
Cc1cccc2nc(-c3cccc(-c4ccc(C(=O)NCc5ccccc5S(C)(=O)=O)cc4)c3)[nH]c12	100%
COc1cc2nc(Nc3ccc4c(c3)OCCO4)nc(N)c2cc1OC.Cl	100%
O=C(O)C(F)(F)F.O=S(=O)(NCCN1CCCC1)c1ccc(-c2cccc(CNCCc3cccs3)c2)cc1	95%
O=C(Nc1ccc(F)c([N+](=O)[O-])c1)Nc1cc(C(F)(F)F)ccc1Cl	100%
CCc1cc(C(=O)c2cccc(C)c2)c(NC(=O)CN2CCN(C(=O)c3ccco3)CC2)s1	91%
O=c1[nH]c2c(cc1CNC1CCCCC1)c(-c1ccc(F)cc1)nn2-c1ccccc1	99%
Cc1cc(OCCCN2CCC(NS(=O)(=O)c3ccc(Cl)c(Cl)c3)C2)c2ccccc2n1 (stereo not given)	87%

Compound	Inhibition
CCCCN(CCCC)CCOc1cc2c(cc1OC)CCN2C(=O)/C=C/c1ccccc1Cl.Cl	87%
c1cncc(Oc2ccc(Nc3ccnc4cc(-c5cccc(CN6CCCCC6)c5)ccc34)cc2)c1	100%
Cc1cc(N[C@@H](CC(C)C)C(=O)NCCOc2ccccc2)nc(Nc2ccccc2)n1.O=C(O)C(F)(F)F	93%
CC(C)C1c2ccc(O)cc2CC2C(=O)N(C3CCCCC3)C(=O)N21 (stereo not given)	95%
Cc1noc(C)c1-c1ccc2c(Nc3ccccc3C(C)(C)C)c(C(=O)NCc3ccc(OC(C)C)cc3)cnc2c1.Cl	100%
Cc1ccccc1CNc1noc(-c2c(-c3ccccc3)noc2C)n1	94%
COc1ccc(CNC2Cc3ccccc3C2)cc1-c1cccc(S(=O)(=O)NCCN2CCCC2)c1.O=C(O)C(F)(F)F	98%
O=C(C=Cc1ccc(Cl)c(Cl)c1)NCCCCCN1CCCC(CCCNS(=O)(=O)c2cccc3cccnc23)C1 (stereo not given)	96%
COc1ccc(-c2ccc(NC(=O)c3cccc(C#N)c3)cc2)cc1CN1CCNCC1.O=C(O)C(F)(F)F	100%
Cc1cc(C)c(NC(=O)NC2CCN(CCCCCNC(=O)/C=C/c3ccc(Cl)c(Cl)c3)CC2)c(C)c1	100%
O=C(NC1CCN(Cc2ccccc2)CC1)c1cc(C(=O)NC2CCN(Cc3ccccc3)CC2)cc(C(=O)NC2CCN(Cc3ccccc3)CC2)c1	100%
CC(C)CC(=O)N1CCNC[C@@H]1C(=O)NCCSCc1c(F)cccc1Cl.O=C(O)C(F)(F)F	86%
COc1ccc(CNCCCCCCNCc2ccc(OC)c3ccccc23)c2ccccc12.Cl	100%
CCOCCCn1c(=N)c(C(=O)NC(C)c2ccccc2)cc2c(=O)n3cccc(C)c3nc21 (stereo not given)	95%
c1csc(-c2nc(N3CCCC3)ncc2-c2ccsc2)n1	89%
O=C(O)C(F)(F)F.c1ccc(-n2ncc(CNCc3ccc(-c4ccc(-c5nc6ccccc6[nH]5)s4)cc3)n2)cc1	93%
COc1cc(OC)cc(C(=O)N2CCOC(CCN3CCC(c4ccccc4)CC3)(c3ccc(Cl)c(Cl)c3)C2)c1 (stereo not given)	85%
